PubChem BioAssay AID1159580 (chemical genetic matrix, 2015)
Where “and” joins values, the source holds several entries; their conditions need not be identical. Equal values may be shown once. About 2,000 (36%) of roughly 5,500 compounds were called active. Not shown: some 18% with an inconclusive outcome. No stated cut-off is given here; in the data, active means normalized growth mostly below about 0.91 (no sharp cut-off); inconclusive means no clear call, values can overlap the other calls; inactive means mostly above about 0.92. The list shows a part of the results.

Assay: chemical genetic growth profiling, strain panel (AID 1159580);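 further: tested at 20 µM; growth read once vehicle control cultures reached saturation at 30 °C; 1 = growth at the plate median or of vehicle wells; lower values mean less growth of the strain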
Conditions: S. cerevisiae deletion strains, growth OD

Measured: normalized growth

S=c1nc[nH]c2nc[nH]c12
inactive: locus YAL013W, strain DEP1, active compounds read low 0.996 | locus YAL021C, strain ccr4, active compounds read low 1.02 | locus YAL026C, strain drs2, active compounds read low 0.991 | locus YAL030W, strain snc1, active compounds read low 1.02 | locus YBL061C, strain skt5, active compounds read low 1.02 | locus YBR009C, strain hhf1, active compounds read low 0.997 | locus YBR021W, strain FUR4, active compounds read low 0.997 | locus YBR023C, strain chs3, active compounds read low 1.02 | locus YBR171W, strain sec66, active compounds read low 0.976 | locus YBR229C, strain ROT2, active compounds read low 1 | locus YBR231C, strain swc5, active compounds read low 1.02 | locus YBR279W, strain paf1, active compounds read low 1 | locus YCL011C, strain gbp2, active compounds read low 0.972 | locus YCL016C, strain dcc1, active compounds read low 1.01 | locus YCL029C, strain bik1, active compounds read low 0.976 | locus YCL069W, strain vba3, active compounds read low 0.964 | locus YCR088W, strain abp1, active compounds read low 0.977 | locus YDL005C, strain med2, active compounds read low 0.988 | locus YDL035C, strain GPR1, active compounds read low 1 | locus YDL040C, strain nat1, active compounds read low 1.02 | locus YDL074C, strain BRE1, active compounds read low 1 | locus YDL101C, strain DUN1, active compounds read low 0.996 | locus YDL134C, strain PPH21, active compounds read low 1.01 | locus YDL185W, strain tfp1, active compounds read low 0.964 | locus YDL192W, strain arf1, active compounds read low 0.974 | locus YDR001C, strain nth1, active compounds read low 0.972 | locus YDR069C, strain doa4, active compounds read low 1.02 | locus YDR101C, strain arx1, active compounds read low 1 | locus YDR137W, strain rgp1, active compounds read low 1.02 | locus YDR150W, strain NUM1, active compounds read low 0.999 | locus YDR159W, strain sac3, active compounds read low 0.985 | locus YDR162C, strain NBP2, active compounds read low 0.996 | locus YDR195W, strain ref2 0.992 | locus YDR297W, strain sur2, active compounds read low 1.02 | locus YDR318W, strain mcm21, active compounds read low 0.977 | locus YDR334W, strain swr1, active compounds read low 1.05 | locus YDR335W, strain msn5, active compounds read low 1.01 | locus YDR388W, active compounds read low 0.999 | locus YDR392W, strain spt3, active compounds read low 1.01 | locus YDR502C, strain sam2, active compounds read low 0.991 | locus YEL003W, strain gim4, active compounds read low 0.963 | locus YEL037C, strain rad23, active compounds read low 0.977 | locus YEL061C, strain CIN8 (second series), active compounds read low 0.992 | locus YEL061C, strain CIN8, active compounds read low 0.991 | locus YER015W, strain faa2, active compounds read low 1.01 | locus YER016W, strain bim1, active compounds read low 1 | locus YER110C, active compounds read low 0.969 | locus YER111C, strain swi4, active compounds read low 0.966 | locus YER155C, strain BEM2 (second series), active compounds read low 0.963 | locus YER155C, strain BEM2, active compounds read low 0.99 | locus YER167W, strain BCK2, active compounds read low 0.987 | locus YFR010W, strain ubp6, active compounds read low 0.987 | locus YGL078C, strain dbp3, active compounds read low 0.984 | locus YGL086W, strain mad1, active compounds read low 1.01 | locus YGL167C, strain pmr1, active compounds read low 1.01 | locus YGL173C, strain kem1, active compounds read low 1 | locus YGL227W, strain vid30, active compounds read low 0.975 | locus YGL240W, strain doc1, active compounds read low 1.01 | locus YGL248W, strain PDE1, active compounds read low 0.995 | locus YGL253W, strain hxk2, active compounds read low 1.02 | locus YGR078C, strain PAC10, active compounds read low 1 | locus YGR135W, strain pre9, active compounds read low 0.941 | locus YGR252W, strain gcn5, active compounds read low 0.979 | locus YHR013C, strain ard1, active compounds read low 1.06 | locus YHR027C, strain rpn1, active compounds read low 1.01 | locus YHR030C, strain SLT2, active compounds read low 0.999 and 1.02 | locus YHR079C, strain IRE1 (second series), active compounds read low 0.983 | locus YHR079C, strain IRE1, active compounds read low 1 | locus YHR094C, strain hxt1, active compounds read low 0.987 | locus YHR129C, strain ARP1, active compounds read low 1 | locus YHR142W, strain chs7, active compounds read low 0.999 | locus YHR200W, strain rpn10, active compounds read low 0.98 | locus YIL066C, strain RNR3, active compounds read low 1 | locus YIL073C, strain SPO22, active compounds read low 0.934 | locus YIL125W, strain kgd1, active compounds read low 0.994 | locus YIR030C, strain dcg1, active compounds read low 0.974 | locus YJL092W, strain hpr5, active compounds read low 0.986 | locus YJL095W, strain BCK1 (second series), active compounds read low 1.01 | locus YJL095W, strain BCK1, active compounds read low 0.983 and 1.02 | locus YJL115W, strain asf1, active compounds read low 0.972 | locus YJL129C, strain trk1, active compounds read low 0.97 | locus YJL134W, strain LCB3, active compounds read low 0.984 | locus YJL154C, strain vps35, active compounds read low 0.967 | locus YJL164C, strain tpk1, active compounds read low 0.988 | locus YJL166W, strain qcr8, active compounds read low 1.01 | locus YJL168C, strain set2, active compounds read low 0.989 | locus YJL187C, strain SWE1 (second series), active compounds read low 0.997 | locus YJR043C, strain POL32, active compounds read low 1 | locus YJR066W, strain TOR1, active compounds read low 0.975
